Assay results reported in PubChem BioAssay (NCATS).
Results filed as inconclusive are left out. Calls of active or inactive are those of the source. Calls follow the shape of the dose curve; as a rule, active = well fitted cell-killing curve with a large enough effect; inconclusive = small, poorly fitted or top-dose-only effect; inactive = flat fitted curve, though single readings scatter.

Assay: Cell Viability - LYMP2-021 (AID 974);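 also: compound exposure lasts 24 hours at 37 °C; nearly all actives have a fitted effect of over 55% in size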
Conditions: LYMP2-021 lymphoblastoid cells viability; series mostly up to 92.2 µM
Text: NIH Chemical Genomics Center [NCGC]
NIH Molecular Libraries Screening Centers Network [MLSCN]
National Institutes of Environmental Health Sciences [NIEHS]
National Toxicology Program [NTP]
We have developed a 1536-well cell-based assay for quantitative high throughput screening (qHTS) against a number of cell lines to determine in vitro cytotoxicity of small molecules. This particular assay uses a human lymphoblastoid cell line (LYMP2-021) purchased from Coriell Institute for Medical Research.
NCGC Assay Protocol Summary:
The CellTiter-Glo luminescent cell viability assay (Promega) is a homogeneous method to measure the number of viable cells in culture. The end point readout of this assay is based on quantitation of intracellular ATP, an indicator of metabolic activity, using the luciferase reaction. Luciferase catalyzes the oxidation of beetle Luciferin to oxyluciferin and light in the presence of ATP. The luminescent signal is proportional to amount of ATP present.
Using the CellTiter-Glo luminescent cell viability assay, the amount of cellular ATP was measured in the lymphoblastoid cell line with complete culture medium following compound treatment for 24 hours. The assay was performed in opaque white Kalypsys 1536-well plates. In the screen, tetraoctylammonium bromide was used as positive control. Library compounds were measured for their ability to cause acute toxicity in the cell line, as reflected by a decrease in intracellular ATP levels, in a concentration-dependent manner. […] AC50 values were determined from concentration-response data modeled with the standard Hill equation.
qHTS protocol for CellTiter Glo lymphoblastoid cellular assay
[Step] [Parameter] [Value] [Description]
1. Reagent; 5 uL; 2500 lymphoblastoid cells/well
2. Time; 5 hr; 37 C incubation
4. Controls; 23 nL; Tetraoctylammonium bromide 6.4pM to 92 uM
5. Time; 24 hr; 37 C incubation
6. Reagent; 5 uL; CellTiter Glo reagent
7. Time; 30 min; Room Temperature
8. Detection; Luminescence; Viewlux plate reader
Keywords: cell viability, cytotoxicity, lymphoblastoid cell line, luminescence, NTPHTS, NTPHTS_NCGC, NIEHS, DSSTox, MLSMR, MLSCN, NIH Roadmap, qHTS, NCGC

| Structure (SMILES) | outcome |
| --- | --- |
| NC(=O)c1ccccc1O | inactive |
| NCCNc1cccc2ccccc12 | inactive |
| CCCCC(CC)COC(=O)c1ccc(N(C)C)cc1 (stereo not drawn) | inactive |
| O=C(O)c1ccc(S(=O)(=O)N(Cl)Cl)cc1 | inactive |
| OC[C@H]1O[C@@H]2O[C@H]3[C@H](O)[C@@H](O)[C@@H](O[C@H]4[C@H](O)[C@@H](O)[C@@H](O[C@H]5[C@H](O)[C@@H](O)[C@@H](O[C@H]6[C@H](O)[C@@H](O)[C@@H](O[C@H]7[C@H](O)[C@@H](O)[C@@H](O[C@H]8[C@H](O)[C@@H](O)[C@@H](O[C@H]1[C@H](O)[C@H]2O)O[C@@H]8CO)O[C@@H]7CO)O[C@@H]6CO)O[C@@H]5CO)O[C@@H]4CO)O[C@@H]3CO | inactive |
| CCCN(CCC)S(=O)(=O)c1ccc(C(=O)O)cc1 | inactive |
| COc1cc([C@H]2Oc3cc([C@H]4Oc5cc(O)cc(O)c5C(=O)[C@@H]4O)ccc3O[C@@H]2CO)ccc1O | inactive |
| CCOc1ccccc1C(N)=O | inactive |
| COc1ccc(C(Cl)=C(c2ccc(OC)cc2)c2ccc(OC)cc2)cc1 | inactive |
| C=C[C@H]1CN2CC[C@H]1C[C@@H]2[C@@H](O)c1ccnc2ccc(OC)cc12 | inactive |
| CCOc1ccc(NC(C)=O)cc1 | inactive |
| C/C=C/c1ccc(O)c(OC)c1 | inactive |
| COc1ccc(C(=O)c2ccccc2)c(O)c1 | inactive |
